Assay results from PubChem BioAssay (EPA / NIEHS).
Records with an inconclusive call do not appear. Active and inactive are the calls of the source. The calls were made as follows, unless noted: active = hit-call score of the fitted dose curve at least 0.9, where 1 is the maximum; inactive = score below 0.9.

What was measured:
[1] = biological target: Oxysterols receptor LXR-beta (Homo sapiens) (UniProt P55055); assay: ATG_LXRb_TRANS: Attagene TRANS-FACTORIAL HepG2 Assay for human Liver X Receptor beta (LXRb) (AID 2282981; active = hit-call score of the fitted dose curve at least 0.9, where 1 is the maximum); details: HepG2 Attagene TRANS GAL4-LXRb reporter, mRNA
Outline: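 Gain-of-signal mRNA reporter endpoint, DMSO as negative control. Transiently transfected HepG2 cells carrying the NR-Gal4 chimera and GAL4-UAS reporter units were treated 24 h; transcripts quantified by RT-PCR and capillary electrophoresis fluorescence.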

[2] = biological target: Hepatocyte nuclear factor 4-alpha (Homo sapiens) (UniProt P41235); assay: ATG_HNF4a_TRANS: Attagene TRANS-FACTORIAL HepG2 Assay for human Hepatocyte Nuclear Factor 4 alpha (HNF4a) (AID 2282982; active = hit-call score of the fitted dose curve at least 0.9, where 1 is the maximum); details: HepG2 HNF4a transactivation reporter, mRNA readout
Outline: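 Gain-of-signal mRNA induction, relative to DMSO vehicle, was read after 24 h compound treatment of HepG2 cells bearing transfected GAL4-UAS reporters. Detection used RT-PCR, 6-FAM primer extension and capillary electrophoresis.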

[3] = ATG_M_06_TRANS: Attagene TRANS-FACTORIAL HepG2 Assay for M06 Transcription Factor (Internal Marker) (AID 2282983; active = hit-call score of the fitted dose curve at least 0.9, where 1 is the maximum); details: HepG2 Attagene TRANS M06 internal marker reporter
Outline: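 HepG2 cells transiently transfected with multiplexed GAL4-UAS reporter transcription units; after 24 h compound exposure, reporter mRNA measured by RT-PCR, FAM-labelled primer extension, HpaI digestion and capillary electrophoresis. Gain-of-signal fitted versus DMSO baseline; background control readout.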

[4] = biological target: Nuclear receptor subfamily 4 group A member 2 (Homo sapiens) (UniProt P43354); assay: ATG_NURR1_TRANS: Attagene TRANS-FACTORIAL HepG2 Assay for human Nuclear Receptor Related Protein 1 (NURR1) (AID 2282985; active = hit-call score of the fitted dose curve at least 0.9, where 1 is the maximum); details: HepG2 Attagene TRANS reporter, mRNA readout
Outline: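 HepG2 / transient MRTU transfection / 24 h compound exposure / RT-PCR + CE fluorescence of reporter mRNA / gain-of-signal vs DMSO.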

[5] = biological target: Transcriptional activator Myb (Homo sapiens) (UniProt P10242); assay: ATG_Myb_CIS: Attagene CIS-FACTORIAL HepG2 Assay for human Myeloblastosis (Myb) Proto-Oncogene Transcription Factor (AID 2282986); details: HepG2 Attagene CIS-FACTORIAL Myb reporter transcription; actives raise or lower the signal
Outline: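 Reporter mRNA is quantified by RT-PCR and capillary electrophoresis 24 h after dosing HepG2 cells transfected with cis-regulated reporter units, which track endogenous transcription factor activity. Gain and loss of signal are fitted versus DMSO baseline.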

[6] = biological target: Nuclear respiratory factor 1 (Homo sapiens) (UniProt Q16656); assay: ATG_NRF1_CIS: Attagene CIS-FACTORIAL HepG2 Assay for human Nuclear Respiratory Factor 1 (NRF1) Orphan Gene (AID 2282987); details: HepG2 NRF1 cis-element reporter, Attagene multiplex; actives raise or lower the signal
Outline: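 Endogenous NRF1-driven reporter transcription in transfected HepG2 cells after 24 h treatment. Readout: RT-PCR products, 6-FAM labelled and resolved by capillary electrophoresis; changes fitted both directions relative to DMSO.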

[7] = ATG_NFI_CIS: Attagene CIS-FACTORIAL HepG2 Assay for human Nuclear Factor I (NFI) (AID 2282989); details: HepG2 cis-regulatory reporter, NFI response element transcription; actives raise or lower the signal
Outline: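 Reporter transcription driven by endogenous transcription factors in HepG2 cells; 24 h treatment. Quantitation by labelled RT-PCR fragments on capillary electrophoresis, gain- or loss-of-signal relative to DMSO.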

[8] = biological target: Myc proto-oncogene protein (Homo sapiens) (UniProt P01106); assay: ATG_Myc_CIS: Attagene CIS-FACTORIAL HepG2 Assay for human Myelocytomatosis (Myc) Proto-Oncogene Transcription Factor (AID 2282990); details: HepG2, Attagene cis-reporter transcription factor activity; actives raise or lower the signal
Outline: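 Transiently transfected HepG2 cells bearing cis-promoter reporter units for endogenous transcription factors; 24 h exposure. Reporter mRNA measured by RT-PCR, 6-FAM primer extension, HpaI cut and capillary electrophoresis; bidirectional fit relative to DMSO.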

[9] = ATG_NF_kB_CIS: Attagene CIS-FACTORIAL HepG2 Assay for human Nuclear Factor Kappa B (NF-kB) (AID 2282991); details: HepG2 Attagene cis-factorial NF-kB reporter mRNA; actives raise or lower the signal
Outline: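 Readout is reporter transcript level, gain or loss versus DMSO, measured 24 h post-dose via RT-PCR, fluorescent labelling and capillary electrophoresis. Human HepG2 liver cells carried transiently transfected CIS reporter constructs reflecting endogenous factors.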

[10] = ATG_NRF2_ARE_CIS: Attagene CIS-FACTORIAL HepG2 Assay for human Nuclear Factor Erythroid 2 Related Factor 2 (NFR2) response to Antioxidant Response Elements (ARE) (AID 2282992); details: HepG2 Attagene ARE/NRF2 reporter, transcription factor activity; actives raise or lower the signal;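 as to AC50: reporter mRNA level measured by RT-PCR and capillary electrophoresis fluorescence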
Outline: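 Cis-factorial assay: transfected HepG2 reporter library, 24 h dosing, mRNA readout via RT-PCR/CE; DMSO-referenced bidirectional analysis.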

[11] = ATG_Oct_MLP_CIS: Attagene CIS-FACTORIAL HepG2 Assay for human Octamer-Binding Transcription Factor (Oct) (AID 2282993); details: HepG2 Attagene cis-factorial Oct reporter, mRNA; actives raise or lower the signal
Outline: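 Transfected HepG2 cells, 24 h treatment. Reporter mRNA quantified by RT-PCR–capillary electrophoresis; bidirectional fitting against DMSO.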

[12] = biological target: Cellular tumor antigen p53 (Homo sapiens) (UniProt P04637); assay: ATG_p53_CIS: Attagene CIS-FACTORIAL HepG2 Assay for human p53 Transcription Factor (AID 2282994); details: HepG2 p53 cis-element reporter, Attagene mRNA; actives raise or lower the signal
Outline: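 Using HepG2 hepatoma cells carrying cis-acting multiplexed reporters, mRNA induction is detected after a 24 h exposure. Gain- and loss-of-signal responses are fitted relative to DMSO-treated cells.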

[13] = ATG_M_32_TRANS: Attagene TRANS-FACTORIAL HepG2 Assay for M32 Transcription Factor (Internal Marker) (AID 2282984; active = hit-call score of the fitted dose curve at least 0.9, where 1 is the maximum); details: HepG2 Attagene TRANS M32 internal marker reporter
Outline: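 Capillary electrophoresis of 6-FAM-labelled reporter fragments gives the signal; data fitted for gain over DMSO negative control. Source: HepG2 cells bearing transient multiple reporter transcription units, 24 h exposure.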

[14] = BSK_3C_TissueFactor: BioMAP Diversity Plus: 3C Assay for Tissue Factor Biomarker Activity (AID 2282997); details: BioMAP 3C HUVEC, tissue factor biomarker readout; actives raise or lower the signal
Outline: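 Primary human umbilical vein endothelial cells in the 3C system were exposed to test chemical for 24 h, then Tissue Factor measured by ELISA. Activity was fitted bidirectionally against DMSO as negative control and baseline.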

[15] = BSK_3C_uPAR: BioMAP Diversity Plus: 3C Assay for Urokinase-type plasminogen activator receptor (uPAR) Biomarker Activity (AID 2282998); details: BioMAP 3C HUVEC, uPAR biomarker ELISA; actives raise or lower the signal
Outline: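 Readout: ELISA for surface uPAR. System: human umbilical vein endothelial primary cells, 24 h after chemical exposure. Analysis: bidirectional fit, DMSO baseline.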

[16] = BSK_3C_VCAM1: BioMAP Diversity Plus: 3C Assay for Vascular cell adhesion molecule 1 (VCAM1) Biomarker Activity (AID 2282999); details: BioMAP 3C HUVEC, VCAM1 ELISA, cytokine-stimulated; actives raise or lower the signal
Outline: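 Human umbilical vein endothelial cells (3C system), biomarker read by ELISA 24 h after dosing; bidirectional fit against DMSO baseline. Cytotoxicity tracked by SRB total-protein staining in parallel cultures at biomarker time.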

[17] = biological target: Oxysterols receptor LXR-alpha (Homo sapiens) (UniProt Q13133); assay: ATG_LXRa_TRANS: Attagene TRANS-FACTORIAL HepG2 Assay for human Liver X Receptor alpha (LXRa) (AID 2282980; active = hit-call score of the fitted dose curve at least 0.9, where 1 is the maximum); details: HepG2 Attagene TRANS reporter, LXRa transactivation
Outline: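 HepG2 cells were transiently transfected with multiplexed reporter units driven by chimeric LXRa–GAL4 fusion proteins, then dosed for 24 h. Reporter mRNA was quantified by RT-PCR, fluorescent labelling and capillary electrophoresis; gain of signal fitted against DMSO baseline.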

Measured: AC50

Chain of Myc proto-oncogene protein (Homo sapiens) (P01106 whole entry, looked up): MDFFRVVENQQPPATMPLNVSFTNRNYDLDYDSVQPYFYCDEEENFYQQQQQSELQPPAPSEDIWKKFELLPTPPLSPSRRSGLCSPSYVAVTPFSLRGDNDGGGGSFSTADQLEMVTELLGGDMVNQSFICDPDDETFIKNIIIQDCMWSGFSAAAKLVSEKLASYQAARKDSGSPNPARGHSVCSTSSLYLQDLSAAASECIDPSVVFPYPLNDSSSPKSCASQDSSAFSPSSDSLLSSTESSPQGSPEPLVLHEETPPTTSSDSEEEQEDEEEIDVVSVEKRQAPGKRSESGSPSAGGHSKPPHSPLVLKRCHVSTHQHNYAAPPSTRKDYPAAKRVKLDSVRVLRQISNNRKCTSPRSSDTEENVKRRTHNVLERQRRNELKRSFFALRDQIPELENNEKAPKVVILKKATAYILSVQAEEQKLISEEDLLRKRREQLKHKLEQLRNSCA
Chain of Cellular tumor antigen p53 (Homo sapiens) (P04637 whole entry, looked up): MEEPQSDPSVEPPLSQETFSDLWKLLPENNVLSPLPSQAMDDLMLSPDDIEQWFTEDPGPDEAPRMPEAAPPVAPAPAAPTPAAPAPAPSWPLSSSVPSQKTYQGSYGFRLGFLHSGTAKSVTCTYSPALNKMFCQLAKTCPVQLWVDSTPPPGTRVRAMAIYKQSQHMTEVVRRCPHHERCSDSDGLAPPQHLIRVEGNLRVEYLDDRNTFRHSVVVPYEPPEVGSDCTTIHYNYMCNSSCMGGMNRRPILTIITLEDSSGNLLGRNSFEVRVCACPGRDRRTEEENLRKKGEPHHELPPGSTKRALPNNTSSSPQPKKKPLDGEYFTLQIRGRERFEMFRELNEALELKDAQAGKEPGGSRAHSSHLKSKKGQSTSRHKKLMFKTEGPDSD
Chain of Nuclear respiratory factor 1 (Homo sapiens) (Q16656 whole entry, looked up): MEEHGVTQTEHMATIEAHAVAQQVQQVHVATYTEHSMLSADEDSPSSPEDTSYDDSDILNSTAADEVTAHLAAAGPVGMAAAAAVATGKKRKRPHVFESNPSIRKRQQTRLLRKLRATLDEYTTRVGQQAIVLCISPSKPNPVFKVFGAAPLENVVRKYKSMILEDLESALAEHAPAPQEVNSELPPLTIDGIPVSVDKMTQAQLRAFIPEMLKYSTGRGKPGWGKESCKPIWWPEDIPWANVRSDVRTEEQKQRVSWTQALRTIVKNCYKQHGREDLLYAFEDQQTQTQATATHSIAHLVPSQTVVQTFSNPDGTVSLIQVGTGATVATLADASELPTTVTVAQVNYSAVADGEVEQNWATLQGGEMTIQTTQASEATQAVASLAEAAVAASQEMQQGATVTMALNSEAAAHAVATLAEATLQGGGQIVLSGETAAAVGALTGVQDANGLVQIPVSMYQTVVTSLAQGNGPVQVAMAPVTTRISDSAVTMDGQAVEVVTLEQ
Chain of Nuclear receptor subfamily 4 group A member 2 (Homo sapiens) (P43354 whole entry, looked up): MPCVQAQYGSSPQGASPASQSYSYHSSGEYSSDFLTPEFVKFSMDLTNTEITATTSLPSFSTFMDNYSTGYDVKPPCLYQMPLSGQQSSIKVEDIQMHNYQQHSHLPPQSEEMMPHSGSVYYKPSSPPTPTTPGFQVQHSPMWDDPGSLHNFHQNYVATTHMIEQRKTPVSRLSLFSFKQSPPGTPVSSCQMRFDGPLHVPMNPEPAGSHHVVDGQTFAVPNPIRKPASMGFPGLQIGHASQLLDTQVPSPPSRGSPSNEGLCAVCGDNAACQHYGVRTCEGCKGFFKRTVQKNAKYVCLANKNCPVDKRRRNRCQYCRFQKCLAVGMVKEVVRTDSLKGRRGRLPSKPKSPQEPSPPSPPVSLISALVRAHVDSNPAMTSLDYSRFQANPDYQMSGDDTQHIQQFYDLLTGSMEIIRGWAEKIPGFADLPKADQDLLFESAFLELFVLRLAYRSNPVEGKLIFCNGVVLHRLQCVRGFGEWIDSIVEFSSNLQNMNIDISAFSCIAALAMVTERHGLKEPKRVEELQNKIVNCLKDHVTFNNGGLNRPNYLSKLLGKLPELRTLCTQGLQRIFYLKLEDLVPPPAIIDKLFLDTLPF
Chain of Hepatocyte nuclear factor 4-alpha (Homo sapiens) (P41235 whole entry, looked up, the tested form may be a part): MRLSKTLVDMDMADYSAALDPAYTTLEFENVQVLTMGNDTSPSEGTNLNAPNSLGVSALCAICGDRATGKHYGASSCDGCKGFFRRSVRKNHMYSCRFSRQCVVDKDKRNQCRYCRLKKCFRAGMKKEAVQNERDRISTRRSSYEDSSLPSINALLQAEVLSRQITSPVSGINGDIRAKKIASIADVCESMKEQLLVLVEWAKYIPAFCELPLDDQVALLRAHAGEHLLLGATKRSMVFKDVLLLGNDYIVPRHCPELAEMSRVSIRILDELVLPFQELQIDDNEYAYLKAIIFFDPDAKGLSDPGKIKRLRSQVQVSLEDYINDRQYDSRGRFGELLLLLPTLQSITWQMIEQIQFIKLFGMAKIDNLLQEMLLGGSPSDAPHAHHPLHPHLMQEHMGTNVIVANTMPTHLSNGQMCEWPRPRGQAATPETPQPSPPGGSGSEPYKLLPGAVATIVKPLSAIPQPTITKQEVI
Chain of Transcriptional activator Myb (Homo sapiens) (P10242 whole entry, looked up): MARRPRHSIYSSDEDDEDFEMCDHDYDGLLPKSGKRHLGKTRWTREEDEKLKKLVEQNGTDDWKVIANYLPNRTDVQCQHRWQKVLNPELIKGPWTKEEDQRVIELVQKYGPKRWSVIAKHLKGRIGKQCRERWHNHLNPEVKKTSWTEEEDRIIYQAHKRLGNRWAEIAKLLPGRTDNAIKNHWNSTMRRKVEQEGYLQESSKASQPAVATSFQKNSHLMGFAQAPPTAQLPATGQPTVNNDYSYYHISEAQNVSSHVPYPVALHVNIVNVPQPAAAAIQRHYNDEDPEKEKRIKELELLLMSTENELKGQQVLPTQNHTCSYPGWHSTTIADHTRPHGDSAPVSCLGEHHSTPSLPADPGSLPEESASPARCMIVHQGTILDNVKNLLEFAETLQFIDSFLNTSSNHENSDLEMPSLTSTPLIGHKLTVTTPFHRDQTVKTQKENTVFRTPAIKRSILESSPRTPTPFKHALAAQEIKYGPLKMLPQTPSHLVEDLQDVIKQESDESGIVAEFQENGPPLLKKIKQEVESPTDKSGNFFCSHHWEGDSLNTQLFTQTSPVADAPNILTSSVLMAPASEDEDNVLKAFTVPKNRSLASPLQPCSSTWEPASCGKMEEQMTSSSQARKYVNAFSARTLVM
Chain of Oxysterols receptor LXR-beta (Homo sapiens) (P55055 whole entry, looked up, the tested form may be a part): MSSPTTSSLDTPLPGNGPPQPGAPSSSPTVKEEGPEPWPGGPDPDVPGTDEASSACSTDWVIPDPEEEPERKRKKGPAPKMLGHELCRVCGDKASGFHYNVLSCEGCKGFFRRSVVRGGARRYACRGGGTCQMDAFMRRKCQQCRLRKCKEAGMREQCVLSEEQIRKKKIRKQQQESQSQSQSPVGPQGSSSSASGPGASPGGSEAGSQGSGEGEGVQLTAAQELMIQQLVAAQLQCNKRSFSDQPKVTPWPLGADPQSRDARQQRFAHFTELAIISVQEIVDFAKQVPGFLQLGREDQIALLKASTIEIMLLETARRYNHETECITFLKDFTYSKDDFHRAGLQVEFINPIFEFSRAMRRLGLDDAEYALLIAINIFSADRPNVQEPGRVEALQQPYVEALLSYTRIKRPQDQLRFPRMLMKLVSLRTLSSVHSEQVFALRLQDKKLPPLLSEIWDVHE
Chain of Oxysterols receptor LXR-alpha (Homo sapiens) (Q13133 whole entry, looked up, the tested form may be a part): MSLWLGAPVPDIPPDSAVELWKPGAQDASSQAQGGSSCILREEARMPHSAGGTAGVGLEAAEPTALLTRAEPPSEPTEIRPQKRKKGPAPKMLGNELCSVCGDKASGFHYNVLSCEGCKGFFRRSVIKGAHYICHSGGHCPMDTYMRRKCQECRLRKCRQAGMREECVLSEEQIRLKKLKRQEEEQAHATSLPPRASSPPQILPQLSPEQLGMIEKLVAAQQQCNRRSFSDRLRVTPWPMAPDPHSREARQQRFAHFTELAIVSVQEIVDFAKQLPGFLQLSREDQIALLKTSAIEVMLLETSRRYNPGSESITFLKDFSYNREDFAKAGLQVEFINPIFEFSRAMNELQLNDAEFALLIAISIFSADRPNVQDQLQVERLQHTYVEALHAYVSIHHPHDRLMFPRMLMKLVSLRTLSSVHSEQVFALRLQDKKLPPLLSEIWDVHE

CC1(C)CC(N)CC(C)(CN)C1 (stereo not given)
not listed: [13] | [14] | [15] | [16] | [17]
inactive: all other assays above

C=CC(C)CCCC(C)(C)O (stereo not given)
inactive: [2] | [3] | [5] | [6] | [8] | [9] | [10] | [11] | [12]

CCO[Si](CC)(OCC)OCC
active: [10] 19.8 µM
not listed: [1] | [13] | [14] | [15] | [16] | [17]
inactive: all other assays above

c1ccc(Cc2ccccc2)cc1
not listed: [14] | [15] | [16] | [17]
inactive: all other assays above

C1CCCNCC1
inactive: [2] | [3] | [4] | [5] | [6] | [8] | [10] | [11]

CCCCN(CCO)CCO
not listed: [1] | [4] | [13] | [17]
inactive: all other assays above

CC(=O)CCC=C(C)CCC=C(C)C
active: [10] 53 µM | [16] 30.9 µM
not listed: [1] | [8] | [12] | [17]
inactive: all other assays above

CC(=O)OCC=C(C)CCC=C(C)CCC=C(C)C
active: [6] 154 µM | [7] 157 µM | [10] 49.5 µM
not listed: [2] | [12] | [13] | [17]
inactive: all other assays above

NNC(=O)OCc1ccccc1
not listed: [1] | [12] | [14] | [15] | [16] | [17]
inactive: all other assays above

CCOC(=O)C=Cc1ccccc1
active: [10] 42.3 µM
not listed: [1] | [2] | [3] | [13]
inactive: all other assays above

CCC(C)(C)C1CCC(OC)CC1 (stereo not given)
inactive: [17] | [4] | [5] | [6] | [8] | [9] | [10] | [11] | [12]

O=[N+]([O-])c1cc(N(CCO)CCO)ccc1NCCO
not listed: [1] | [4] | [13] | [14] | [15] | [16] | [17]
inactive: all other assays above
